Source: the supplement of paper PMC12636033
± gives the standard deviation of the averaged measurements. Over roughly 33,000 sequences, “E-score (rank enrichment, -0.5 to 0.5)” has its median near -0.0068; the highest 2% begin near 0.24. The entries come from a sample that favours the highest values as a whole.

These sequences were tested on muMax20 (Max(13-93) K31hArg/K57hArg, M65Nle) (assay: PBM 8-mer E-score (E-score (rank enrichment, -0.5 to 0.5)); higher = stronger preferential binding).
Procedure: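 Protein binding microarray (universal PBM chip covering all 10-mers in fixed probe flanks) with chemically synthesized human Max(13-93) bHLH-LZ analogs (not full-length Max) bearing noncanonical residues (hArg, Tha, Aib, Nle at 65) and aromatic Cys staples. Read-out per 8-mer (and its reverse complement): E-score (rank-based enrichment, -0.5 to 0.5) and Z-score of median probe intensity.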

Row | Sequence | PBM 8-mer E-score
1 | GATATTAC | 0.121 ± 0.015
2 | ACATGGTC | 0.245 ± 0.08
3 | CAACAATG | 0.137 ± 0.096
4 | CCATGGTA | 0.143 ± 0.12
5 | ATAACACC | 0.134 ± 0.014
6 | ACGTGACG | 0.271 ± 0.058
7 | ATTGAAAA | 0.306 ± 0.03
8 | AACGTGCA | 0.225 ± 0.0061
9 | AATTGATG | 0.264 ± 0.051
10 | GTAGACAA | 0.173 ± 0.061
11 | GGCCAAGA | -0.116 ± 0.056
12 | ATATGTGC | 0.121 ± 0.056
13 | ACCACGCC | -0.112 ± 0.055
14 | ATACATAA | 0.255 ± 0.032
15 | ACGGAATA | -0.0839 ± 0.0017
16 | AACGTGGC | 0.0382 ± 0.033
17 | TATTAATA | 0.288 ± 0.051
18 | ATACAGTC | 0.0784 ± 0.094
19 | CCATGTAC | 0.0415 ± 0.16
20 | AAAGATCG | -0.152 ± 0.035
21 | GTGTACAA | 0.1868 ± 0.0017
22 | CGCTCGAA | -0.156 ± 0.0039
23 | ACGCGCGT | 0.19 ± 0.13
24 | AAAAAAAG | 0.178 ± 0.016
25 | AATAAATG | 0.278 ± 0.018

Row | Sequence | PBM 8-mer E-score
26 | TGTGAAAA | 0.289 ± 0.071
27 | GTCGAGGA | -0.115 ± 0.0082
28 | GGAACGAC | -0.0812 ± 0.036
29 | AGCGGTGA | -0.233 ± 0.0025
30 | ATAATGTC | 0.0566 ± 0.18
31 | ATATCACG | 0.294 ± 0.068
32 | GTAGACTA | -0.0707 ± 0.066
33 | ATCCGGTA | -0.00311 ± 0.041
34 | AAAAGCAT | 0.243 ± 0.018
35 | GCCGCCCA | -0.267 ± 0.094
36 | GAAAAACA | 0.16 ± 0.037
37 | AACTACGA | 0.0584 ± 0.13
38 | AACTCCTT | 0.132 ± 0.07
39 | ATAATACG | 0.19 ± 0.015
40 | CGTAACTC | -0.0982 ± 0.11
41 | CACATATG | 0.131 ± 0.036
42 | GCGGAACC | -0.175 ± 0.0029
43 | CATGTCTA | 0.0944 ± 0.042
44 | GACGATAA | 0.0693 ± 0.077
45 | CGTACCCC | 0.134 ± 0.012
46 | AGCGATTG | -0.152 ± 0.033
47 | GGGGTGAA | 0.0293 ± 0.058
48 | TAAGAGAA | -0.0222 ± 0.03
49 | GCCCACCC | 0.294 ± 0.07
50 | CAATTCCA | -0.00806 ± 0.02

Row | Sequence | PBM 8-mer E-score
51 | GCATATGC | 0.24 ± 0.032
52 | AAGATGAG | -0.0108 ± 0.035
53 | CATTTTAC | 0.188 ± 0.026
54 | CAGCTAAC | -0.15 ± 0.12
55 | GACCGAGC | -0.276 ± 0.069
56 | GCATGTAC | 0.15 ± 0.081
57 | ATAACATC | 0.249 ± 0.13
58 | ATGCGCAA | 0.0942 ± 0.019
59 | ACAACAAG | 0.262 ± 0.017
60 | ACGTTTAT | 0.0742 ± 0.017
61 | AAACACGC | 0.198 ± 0.0045
62 | GAGGATAA | 0.0253 ± 0.093
63 | ACATGAAT | 0.24 ± 0.04
64 | TTCCCGAA | -0.0933 ± 0.0092
65 | CGCAGTTC | -0.116 ± 0.012
66 | CCTTACGC | 0.0271 ± 0.0015
67 | CCTCCGGC | -0.116 ± 0.096
68 | GGTTACAC | 0.151 ± 0.076
69 | CTGTAAAA | 0.0545 ± 0.043
70 | CACGCGGA | 0.289 ± 0.066
71 | AGCGGCCC | -0.191 ± 0.026
72 | GAGGAGCC | -0.1 ± 0.084
73 | TATAAATA | 0.2587 ± 0.0014
74 | GGTTTGTA | -0.00997 ± 0.022
75 | CAATTTGA | 0.246 ± 0.051

Row | Sequence | PBM 8-mer E-score
76 | TCGAGGAA | -0.0274 ± 0.069
77 | GACGTGCC | -0.0314 ± 0.077
78 | ATAAAGCA | 0.243 ± 0.037
79 | ACAAGCTG | -0.103 ± 0.091
80 | ATGTTGTG | 0.145 ± 0.062
81 | ATATTGAT | 0.25 ± 0.047
82 | TATAACAA | 0.258 ± 0.015
83 | AAAGGCTA | -0.0552 ± 0.0014
84 | GCACAACC | -0.23 ± 0.0046
85 | GAGATGGC | 0.0296 ± 0.023
86 | AGACGGGA | -0.0877 ± 0.053
87 | ACGTGAAT | 0.235 ± 0.083
88 | CCAAAACA | 0.231 ± 0.1
89 | AATTGTAA | 0.196 ± 0.011
90 | CTGAGCAC | -0.0319 ± 0.049
91 | GTACTAAA | 0.108 ± 0.067
92 | GATTAAGA | 0.119 ± 0.07
93 | CCCACCCC | 0.258 ± 0.018
94 | GTGATTAA | 0.256 ± 0.066
95 | GTCCTAAA | 0.0453 ± 0.11
96 | GACATATA | 0.0588 ± 0.11
97 | ACAAATCA | 0.237 ± 0.12
98 | AAGTCACG | 0.0988 ± 0.052
99 | CAAGTGTA | 0.244 ± 0.042
100 | GCCTTGTA | 0.029 ± 0.077

Row | Sequence | PBM 8-mer E-score
101 | CTTCGCAC | 0.163 ± 0.037
102 | CTAGTTAC | -0.0138 ± 0.072
103 | GGAGCCCA | -0.156 ± 0.11
104 | GGCCTATA | -0.132 ± 0.045
105 | ACATAATG | 0.231 ± 0.099
106 | AATCAGCA | 0.0143 ± 0.044
107 | CTTTTCAA | 0.144 ± 0.06
108 | GAACGTGA | -0.00796 ± 0.078
109 | AGCACGCA | 0.00177 ± 0.16
110 | AGCACGCG | 0.238 ± 0.13
111 | CAGTCCGG | -0.297 ± 0.023
112 | AATGACCC | 0.074 ± 0.021
113 | AAAGACGA | 0.246 ± 0.0064
114 | AAAAGATT | 0.0851 ± 0.1
115 | CCGTGATC | -0.311 ± 0.027
116 | ATCATGAA | 0.111 ± 0.029
117 | AAGCACGG | -0.0498 ± 0.039
118 | AAAACAGC | 0.0469 ± 0.026
119 | TACATCAA | 0.11 ± 0.093
120 | GAGGTGGA | -0.138 ± 0.1
121 | ATATACGC | 0.0468 ± 0.016
122 | AACGTGCG | 0.129 ± 0.053
123 | GCGTCAAA | -0.0402 ± 0.15
124 | TTAAAGAA | 0.17 ± 0.072
125 | TGGTTACA | 0.0957 ± 0.036

Row | Sequence | PBM 8-mer E-score
126 | CACGTGGA | 0.459 ± 0.037
127 | ACTATGAT | 0.0767 ± 0.069
128 | ACCGGCTG | -0.257 ± 0.018
129 | GGGTGTTA | 0.0328 ± 0.0072
130 | AGTAGTAA | 0.151 ± 0.057
131 | CATATAAC | 0.219 ± 0.048
132 | GAAGGTGC | -0.0729 ± 0.043
133 | CTCCAAGC | -0.018 ± 0.00052
134 | CCAGGTGA | -0.121 ± 0.026
135 | ATTCTATG | 0.109 ± 0.0098
136 | CGATATTA | 0.267 ± 0.038
137 | AATATTCG | 0.134 ± 0.0048
138 | GGAGAAGA | 0.084 ± 0.0044
139 | AAGATGTA | 0.237 ± 0.094
140 | GTAGAATA | 0.235 ± 0.044
141 | ATAATTAC | 0.22 ± 0.074
142 | GTACAAAC | 0.116 ± 0.0057
143 | CCTCTCTC | -0.045 ± 0.086
144 | AGTACTAT | -0.0269 ± 0.035
145 | TGAATTAA | 0.254 ± 0.043
146 | CCCACGCG | 0.246 ± 0.025
147 | CAATCACA | 0.122 ± 0.095
148 | CTTCTACC | 0.00215 ± 0.038
149 | AGATGTTG | -0.125 ± 0.12
150 | GCGTATTA | 0.117 ± 0.082

Row | Sequence | PBM 8-mer E-score
151 | CACGTTAG | 0.0823 ± 0.07
152 | TGAGCGCA | -0.0144 ± 0.0021
153 | ATGTCTAC | -0.0533 ± 0.013
154 | AGCATGTA | 0.228 ± 0.034
155 | ATCAAGCA | 0.012 ± 0.021
156 | TCCACGCA | 0.0588 ± 0.069
157 | CGGGCGAG | -0.112 ± 0.12
158 | CGTCGGAG | -0.1482 ± 0.0013
159 | GATGAATC | 0.0791 ± 0.018
160 | AGGAACTA | -0.0068 ± 0.0036
161 | CAGAGTTA | -0.06527 ± 0.00021
162 | GATGTACC | 0.0595 ± 0.065
163 | ATAATATC | 0.257 ± 0.035
164 | ATACATAT | 0.254 ± 0.075
165 | ATTTGAAA | 0.203 ± 0.025
166 | CGATTACC | -0.0103 ± 0.049
167 | AATAACAA | 0.271 ± 0.0084
168 | AGCACATC | -0.0692 ± 0.013
169 | AATTGGGA | 0.239 ± 0.021
170 | ATCGCAAT | 0.0576 ± 0.054
171 | CACTGCAC | -0.0231 ± 0.055
172 | AATGCATT | 0.348 ± 0.072
